Results reported in PubChem BioAssay (NCATS).
Inconclusive results are not listed. A call without a number means that no potency is given here. Unmarked numbers belong to inactive results. Calls of active or inactive are those of the source. The call rests on the fitted dose curve; in most records, active means well fitted curve in the direction sought with a large enough effect; inconclusive means small, poorly fitted or top-dose-only effect, or another doubt; inactive means no such curve, though single readings can be large; an effect the other way counts as inactive or inconclusive.

Key:
[1] = target: Rap guanine nucleotide exchange factor 3 (Homo sapiens) (UniProt O95398); experiment: Confirmatory qHTS for antagonist of cAMP-regulated guanine nucleotide exchange factor 3 (EPAC1) (AID 1645880); further: nearly all actives have a fitted effect of over 55% in size; further: potency means the concentration at half of the fitted maximal effect
Rap guanine nucleotide exchange factor 3 (Homo sapiens), sequence (O95398 whole entry, looked up): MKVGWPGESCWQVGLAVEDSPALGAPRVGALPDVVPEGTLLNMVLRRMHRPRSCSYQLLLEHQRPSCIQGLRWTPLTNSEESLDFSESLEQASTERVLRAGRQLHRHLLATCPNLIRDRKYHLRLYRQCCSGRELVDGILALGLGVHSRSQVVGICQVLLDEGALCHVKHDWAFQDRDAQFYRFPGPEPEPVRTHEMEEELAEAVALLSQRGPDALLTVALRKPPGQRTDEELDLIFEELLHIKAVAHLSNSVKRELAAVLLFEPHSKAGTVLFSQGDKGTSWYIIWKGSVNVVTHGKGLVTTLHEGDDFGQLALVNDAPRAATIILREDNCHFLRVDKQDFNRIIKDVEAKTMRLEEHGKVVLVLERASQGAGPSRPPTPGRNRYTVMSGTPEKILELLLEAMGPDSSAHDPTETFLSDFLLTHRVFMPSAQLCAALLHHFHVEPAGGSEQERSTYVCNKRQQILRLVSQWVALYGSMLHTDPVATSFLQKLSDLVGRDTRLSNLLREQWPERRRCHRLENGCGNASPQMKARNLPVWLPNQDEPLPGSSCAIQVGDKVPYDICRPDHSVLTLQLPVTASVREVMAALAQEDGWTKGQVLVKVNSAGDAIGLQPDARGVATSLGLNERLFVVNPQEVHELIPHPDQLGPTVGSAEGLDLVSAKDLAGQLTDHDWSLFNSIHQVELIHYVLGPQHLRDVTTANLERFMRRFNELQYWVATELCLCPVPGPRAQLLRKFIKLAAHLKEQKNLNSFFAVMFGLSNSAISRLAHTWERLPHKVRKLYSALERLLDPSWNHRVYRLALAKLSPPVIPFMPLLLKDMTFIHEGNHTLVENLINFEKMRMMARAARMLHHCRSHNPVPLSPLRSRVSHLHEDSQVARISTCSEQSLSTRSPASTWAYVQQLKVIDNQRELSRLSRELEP
Summary of the method: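 Released BODIPY-GDP fluoresces less than Rap1-bound BODIPY-GDP; the signal is followed at 480/540 nm at 5-min intervals over 30 min, after 5 min at room temperature. Reactions contain 100 nM EPAC1, 250 nM RAP1B-BODIPY-GDP and 50 uM GDP; results are normalized to ATA and DMSO.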

[2] = target: Rap guanine nucleotide exchange factor 3 (Homo sapiens) (UniProt O95398); experiment: Confirmatory qHTS for agonist of cAMP-regulated guanine nucleotide exchange factor 3 (EPAC1) (AID 1645881); further: nearly all actives have a fitted effect of over 75% in size; further: potency means the concentration at half of the fitted maximal effect;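 on activation: EPAC1 catalysed release of BODIPY-GDP from Rap1B seen as fluorescence loss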
[3] = target: Rap guanine nucleotide exchange factor 4 (Homo sapiens) (UniProt Q8WZA2); experiment: Confirmatory qHTS for agonist of cAMP-regulated guanine nucleotide exchange factor 4 (EPAC2) (AID 1645884);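 further: nucleotide exchange releases bodipy-GDP from Rap1 and this lowers its fluorescence; nearly all actives have a fitted effect of over 65% in size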; further: potency means the concentration at half of the fitted maximal effect
Rap guanine nucleotide exchange factor 4 (Homo sapiens), sequence (Q8WZA2 whole entry, looked up): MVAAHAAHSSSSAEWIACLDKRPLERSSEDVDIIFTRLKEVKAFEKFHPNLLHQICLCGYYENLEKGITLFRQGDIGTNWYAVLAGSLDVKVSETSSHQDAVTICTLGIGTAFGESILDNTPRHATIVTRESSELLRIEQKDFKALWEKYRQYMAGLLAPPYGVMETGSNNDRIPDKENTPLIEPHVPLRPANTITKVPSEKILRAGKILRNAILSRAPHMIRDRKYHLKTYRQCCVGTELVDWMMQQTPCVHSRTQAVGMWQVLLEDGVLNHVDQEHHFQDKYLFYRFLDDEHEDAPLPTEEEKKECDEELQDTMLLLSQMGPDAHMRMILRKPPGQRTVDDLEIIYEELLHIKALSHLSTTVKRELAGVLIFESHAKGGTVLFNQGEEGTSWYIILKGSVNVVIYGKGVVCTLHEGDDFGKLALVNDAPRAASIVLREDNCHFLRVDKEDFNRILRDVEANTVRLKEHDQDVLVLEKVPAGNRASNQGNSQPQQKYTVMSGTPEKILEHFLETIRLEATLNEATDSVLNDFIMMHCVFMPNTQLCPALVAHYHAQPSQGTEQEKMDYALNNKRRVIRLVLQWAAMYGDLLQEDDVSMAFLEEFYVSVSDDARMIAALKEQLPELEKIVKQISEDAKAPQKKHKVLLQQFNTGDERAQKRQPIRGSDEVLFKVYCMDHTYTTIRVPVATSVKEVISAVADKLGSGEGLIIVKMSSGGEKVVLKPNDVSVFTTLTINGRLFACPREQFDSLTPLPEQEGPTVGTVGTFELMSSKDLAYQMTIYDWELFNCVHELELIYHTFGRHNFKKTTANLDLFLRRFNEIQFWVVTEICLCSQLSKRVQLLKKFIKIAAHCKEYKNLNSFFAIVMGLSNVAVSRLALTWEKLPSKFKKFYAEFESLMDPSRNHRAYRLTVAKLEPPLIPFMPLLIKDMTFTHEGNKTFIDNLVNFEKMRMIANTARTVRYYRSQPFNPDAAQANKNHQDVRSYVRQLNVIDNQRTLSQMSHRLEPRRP

[4] = target: Rap guanine nucleotide exchange factor 4 (Homo sapiens) (UniProt Q8WZA2); experiment: Confirmatory qHTS for antagonist of cAMP-regulated guanine nucleotide exchange factor 4 (EPAC2) (AID 1645885); further: nearly all actives have a fitted effect of over 25% in size; further: potency means the concentration at half of the fitted maximal effect
[5] = target: Rap guanine nucleotide exchange factor 3 (Homo sapiens) (UniProt O95398); experiment: Counterscreen qHTS for antagonist of cAMP-regulated guanine nucleotide exchange factor 3 (EPAC1) (AID 1645888)
Summary of the method: (§1)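 Measured: fluorescence of BODIPY-GDP bound to Rap1B, which falls as exchange proceeds. Conditions include 50 uM competing GDP, 5 and 30 min reads, and a later cAMP challenge for antagonist detection.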

[6] = target: Rap guanine nucleotide exchange factor 3 (Homo sapiens) (UniProt O95398); experiment: Counterscreen qHTS for agonist of cAMP-regulated guanine nucleotide exchange factor 3 (EPAC1) (AID 1645889); further: nearly all actives have a fitted effect of over 40% in size; further: potency means the concentration at half of the fitted maximal effect
Summary of the method: as §1

SMILES	Potency [1]	Potency [2]	activation [3]	Potency [4]	activity change, negative = inhibition [5]	activation [6]	Potency [3]	Potency [5]	Potency [6]
O=C(CN1C(=O)N/C(=C\c2ccccc2OCc2ccc(C(=O)O)cc2)C1=O)Nc1ccccc1F	28.2 µM (active)	inactive	5.81% [at 17.1 µM, percent relative to cAMP agonist control]	inactive	-13.4% [at 30.8 µM]	19.6% [at 30.8 µM]	–	–	–
CCOc1cc(-c2nnc(NC(=O)C3=COCCO3)o2)cc(OCC)c1OCC	inactive	inactive	-6.21% [at 17.1 µM, percent relative to cAMP agonist control]	inactive	3.19% [at 30.8 µM]	5.03% [at 30.8 µM]	–	–	–
Cn1c2ccccc2c2cc(/C=N/NC(=O)c3cc(O)ccc3O)ccc21	25.1 µM (active)	inactive	-2.01% [at 17.1 µM, percent relative to cAMP agonist control]	inactive	-0.77% [at 30.8 µM]	29.4% [at 30.8 µM]	–	–	–
Cc1ccccc1OCc1nc2ccccc2n1Cc1ccccc1Cl	inactive	inactive	–	inactive	–	–	inactive	inactive	inactive
O=C(Cn1nnc2sc(-c3ccccc3)cc2c1=O)Nc1cccc(C(F)(F)F)c1	inactive	inactive	–	inactive	–	–	inactive	inactive	inactive
Cc1cc(C)n2[nH]c(=O)c(N=Nc3ccc(S(N)(=O)=O)cc3)c2n1	inactive	inactive	–	84.9 µM (active)	–	–	inactive	inactive	inactive
COC(=O)C(CC(=O)c1ccc(C)cc1)n1cccn1 (stereo not drawn)	inactive	inactive	–	inactive	–	–	inactive	inactive	inactive
CCOC(=O)C1CCCCN1Cc1cn(C)nc1-c1ccccc1F (stereo not drawn)	inactive	inactive	–	inactive	–	–	inactive	inactive	inactive
NNc1nc2c(Cl)ccc(Cl)c2s1	inactive	inactive	–	inactive	–	–	inactive	inactive	inactive
COCCNC(=O)c1ccc2c(c1)N(Cc1ccc(C(F)(F)F)cc1)C(=O)c1ccccc1S2	inactive	inactive	–	inactive	–	–	inactive	inactive	inactive
O=C1c2cc(O)c(O)cc2OC(c2ccc(O)c(O)c2)C1O (stereo not drawn)	42.6 µM (active)	inactive	–	inactive	–	–	inactive	inactive	inactive
COc1cc2ccccc2cc1C(=O)N1CCc2ccccc21	inactive	inactive	–	7.57 µM (active)	–	–	inactive	inactive	inactive
Cc1cc2[nH]c(=O)c(=O)[nH]c2cc1S(=O)(=O)Nc1cccc(Cl)c1	42.6 µM (active)	inactive	–	inactive	–	–	inactive	inactive	inactive
CC(C)CC1C(=O)N(Cc2cn(CCC3OCCCO3)nn2)CCS(=O)(=O)N1Cc1ccc(-c2ccccc2)cc1 (stereo not drawn)	inactive	inactive	–	inactive	–	–	inactive	inactive	inactive
Cc1cc2ccccn2c1C(=O)c1ccc(Cl)cc1	inactive	inactive	–	inactive	–	–	inactive	inactive	0.141 µM (active)
CC(=O)N1c2ccc(S(=O)(=O)N(C)Cc3ccco3)cc2CC1C (stereo not drawn)	inactive	inactive	–	inactive	–	–	inactive	inactive	inactive
Cn1c(=O)cc(N2CCN(C(=O)c3ccco3)CC2)[nH]c1=O	inactive	inactive	–	inactive	–	–	inactive	inactive	inactive
CCCn1c(N)c(C(=O)CSc2n[nH]c(-c3ccc(C)cc3)n2)c(=O)[nH]c1=O	inactive	inactive	–	inactive	–	–	inactive	inactive	inactive
O=C(NC1CCN(Cc2ccccc2)CC1)c1cn(-c2ccccc2)nc1-c1cccnc1	inactive	inactive	–	inactive	–	–	inactive	inactive	inactive
O=C(Nc1cc(-c2ccccc2)sc1C(=O)O)c1cccc(F)c1	47.8 µM (active)	inactive	–	inactive	–	–	inactive	inactive	inactive
CCOC(=O)c1ccccc1NC(=O)CSc1nccn1Cc1ccco1	inactive	inactive	–	inactive	–	–	inactive	inactive	inactive
COc1ccc(N2CCN(C(=O)CCc3ccccc3OC)CC2)cc1	inactive	inactive	–	inactive	–	–	inactive	inactive	inactive

SMILES	Potency [1]	Potency [2]	activation [3]	Potency [4]	activity change, negative = inhibition [5]	activation [6]	Potency [3]	Potency [5]	Potency [6]
Cc1ccc2[nH]cc(C(c3ccccc3)c3ccc(C)s3)c2c1 (stereo not drawn)	inactive	inactive	–	inactive	–	–	inactive	inactive	inactive
Cc1ccc(NC(=O)CN2C(=O)N/C(=C/c3ccccc3OCc3cccc(C(=O)O)c3)C2=O)cc1	31.6 µM (active)	inactive	-10.8% [at 17.1 µM, percent relative to cAMP agonist control]	inactive	-1.86% [at 30.8 µM]	5.98% [at 30.8 µM]	–	–	–
O=C(O)COc1ccc(NC(=O)C(c2ccccc2)c2ccccc2)cc1	inactive	inactive	–	33.8 µM (active)	–	–	inactive	inactive	inactive
CC(=O)C1=C(c2ccc(C)cc2)N(C(C)=O)n2c(nnc2C2CCCCC2)S1	inactive	inactive	–	inactive	–	–	inactive	inactive	inactive
Brc1ccc(-c2csc(-c3c[nH]c4ccccc34)n2)cc1	inactive	inactive	6.69% [at 17.1 µM, percent relative to cAMP agonist control]	inactive	3.69% [at 30.8 µM]	15.5% [at 30.8 µM]	–	–	–
Cc1ccc(S(=O)(=O)N2CCCCC2)cc1C(=O)NCCC1=CCCCC1	inactive	inactive	–	inactive	–	–	inactive	inactive	inactive
CCO/C(C)=N/Oc1cc(OC)cc(OC)c1	inactive	inactive	–	23.9 µM (active)	–	–	inactive	inactive	inactive
CCOC(=O)Cn1c(=O)oc2cc(S(=O)(=O)Nc3c(C)cc(C)cc3C)ccc21	inactive	inactive	4.43% [at 17.1 µM, percent relative to cAMP agonist control]	inactive	-16.5% [at 30.8 µM]	25.1% [at 30.8 µM]	–	–	–
CC1(C(=O)NS(=O)(=O)c2ccc(C#N)cc2)CCN1C(=O)C1(c2ccccc2)CCCC1 (stereo not drawn)	37.9 µM (active)	inactive	–	33.8 µM (active)	–	–	inactive	inactive	inactive
COc1ccccc1/C=C/C=C1\Oc2c(ccc(O)c2CN(C)C)C1=O	inactive	89.1 µM (active)	–	inactive	–	–	112 µM (active)	inactive	63.1 µM (active)
CCCc1nc2ccccc2c(=O)n1/N=C/c1ccccc1O	37.9 µM (active)	inactive	–	inactive	–	–	inactive	inactive	inactive
COc1cccc(/C(=N/O)C2CC2c2ccc(Cl)cc2)c1 (stereo not drawn)	inactive	inactive	1.73% [at 17.1 µM, percent relative to cAMP agonist control]	inactive	-11.7% [at 30.8 µM]	9.41% [at 30.8 µM]	–	–	–
CCOc1cc(/C=C2\C(=N)N3N=C(S(=O)(=O)CC)SC3=NC2=O)ccc1OC(=O)c1ccco1	30.1 µM (active)	inactive	–	inactive	–	–	inactive	inactive	inactive
COc1ccc(C(C)=O)cc1COc1ccc(F)cc1	inactive	inactive	4.69% [at 17.1 µM, percent relative to cAMP agonist control]	inactive	5.38% [at 30.8 µM]	4.32% [at 30.8 µM]	–	–	–
CC(Sc1nncn1C)C(=O)Nc1nnc(C(C)C)s1 (stereo not drawn)	inactive	inactive	–	inactive	–	–	inactive	inactive	inactive
CCCCC(=O)Nc1cccc(NC(=O)c2ccccc2Br)c1	inactive	inactive	–	inactive	–	–	inactive	inactive	inactive
CC(C(=O)Nc1ccccc1-c1ccccc1)N1CCN(C(=O)c2ccccc2)CC1 (stereo not drawn)	inactive	inactive	12.7% [at 17.1 µM, percent relative to cAMP agonist control]	inactive	16.7% [at 30.8 µM]	29% [at 30.8 µM]	–	–	–
Cc1ccc(OCC(=O)Nc2ccccc2N2CCCC2)c(C)c1	inactive	inactive	–	inactive	–	–	inactive	inactive	inactive
CCCC[C@@H]1CNC(=O)C(=O)N1CCc1cccc(F)c1	inactive	inactive	9.22% [at 17.1 µM, percent relative to cAMP agonist control]	inactive	-3.55% [at 30.8 µM]	-0.443% [at 30.8 µM]	–	–	–
COc1cc(/C=C2/C(=O)NN(c3ccc(C)c(Cl)c3)C2=O)cc([N+](=O)[O-])c1O	8.49 µM (active)	inactive	–	inactive	–	–	inactive	inactive	inactive
CC(/C=C1\SC(=S)N(C(C(=O)O)C(C)C)C1=O)=C\c1ccccc1 (stereo not drawn)	47.8 µM (active)	inactive	–	inactive	–	–	inactive	inactive	inactive
